According to PubChem BioAssay AID2284154 (EPA ToxCast):
Activity calls are given as the source filed them. Rule for the calls: active = hit-call score of the fitted dose curve at least 0.9, where 1 is the maximum; inactive = score below 0.9.

target: Muscarinic acetylcholine receptor M3 (Homo sapiens) (UniProt P20309); experiment: ERF_FR_GPCR_hCHRM3: Eurofins (ERF) G Protein-Coupled Receptor (GPCR) Radioligand Binding LeadHunter Assay for human Muscarinic Acetylcholine Receptor M3 Antagonism, conducted at France lab site
Sequence (P20309 whole entry, looked up): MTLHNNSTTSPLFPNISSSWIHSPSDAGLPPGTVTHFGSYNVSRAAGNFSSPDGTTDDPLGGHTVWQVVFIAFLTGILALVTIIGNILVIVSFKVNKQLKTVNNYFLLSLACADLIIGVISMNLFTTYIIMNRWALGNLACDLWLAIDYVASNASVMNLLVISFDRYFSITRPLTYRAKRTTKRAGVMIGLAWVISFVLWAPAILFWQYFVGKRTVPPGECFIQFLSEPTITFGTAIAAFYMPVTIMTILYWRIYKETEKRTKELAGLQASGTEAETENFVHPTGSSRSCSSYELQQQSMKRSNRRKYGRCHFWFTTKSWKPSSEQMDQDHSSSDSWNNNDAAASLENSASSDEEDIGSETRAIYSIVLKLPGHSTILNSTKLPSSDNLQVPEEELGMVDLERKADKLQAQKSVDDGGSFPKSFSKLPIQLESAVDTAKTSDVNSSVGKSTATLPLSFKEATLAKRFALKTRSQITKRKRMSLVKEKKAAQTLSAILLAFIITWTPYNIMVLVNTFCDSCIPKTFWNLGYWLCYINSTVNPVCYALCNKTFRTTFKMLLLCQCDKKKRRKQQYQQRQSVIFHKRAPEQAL
Protocol: ERF_FR_GPCR_hCHRM3 is a biochemical, single-readout assay that uses extracted gene-proteins in a cell-free assay. Measurements were taken 1 hour after chemical dosing in a 96-well plate. See M3 Human Acetylcholine (Muscarinic) GPCR Binding (Antagonist Radioligand) Assay, Cerep.ERF_FR_GPCR_hCHRM3 is an assay component calculated from the ERF_FR_GPCR_hCHRM3 assay. It is designed to measure radioligand binding using a type of binding reporter as detected by scintillation counting with radiometry technology.Data from the assay component ERF_FR_GPCR_hCHRM3 was analyzed at the assay endpoint, ERF_FR_GPCR_hCHRM3, in the positive analysis fitting direction relative to DMSO as the negative control and baseline of activity. Using a type of binding reporter, loss-of-signal activity can be used to understand changes in binding as they relate to gene CHRM3. To generalize the intended target to other relatable targets, this assay endpoint is annotated to the gpcr intended target family, where the subfamily is acetylcholine (Muscarinic).
Human cells are incubated for 60 minutes at room temprature with [3H]4-DAMP ligand (0.2 nM) and 4-Damp methiodide as control inhibitor.Test Sample Requirements: Minimum for 1) Screen: 60 ul of 10 mM stock -OR- 1 mg (pre-weighed) for 10 uM final testing. 2) Dose Response: 90 ul of 10 mM stock -OR- 1 mg (pre-weighed) for a top concentration at 10 uM.

SMILES	AC50
O=C(/C=C/c1ccc(O)cc1)CC(=O)/C=C/c1ccc(O)cc1	2.71 µM (active)
